From PubChem BioAssay AID1159580 (chemical genetic matrix, 2015)
Several values for one entry are separate records, joined by “and”; a condition that tells them apart may be missing. Equal entries are not always repeated. About 2,000 (36%) of roughly 5,500 compounds were called active. Not shown: some 18% with an inconclusive outcome. No stated cut-off is given here; in the data, active means normalized growth mostly below about 0.91 (no sharp cut-off); inconclusive means no clear call, values can overlap the other calls; inactive means mostly above about 0.92. Some of the results follow.

Assay: chemical genetic growth profiling, strain panel (AID 1159580);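 further: tested at 20 µM; growth read once vehicle control cultures reached saturation at 30 °C; 1 = growth at the plate median or of vehicle wells; lower values mean less growth of the strain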
Details: S. cerevisiae deletion strains, growth OD

Measured: normalized growth

C=CCC1(C(C)CCC)C(=O)N=C(S)NC1=O (stereo unspecified)
inactive: locus YAL013W, strain DEP1, active compounds read low 0.989 | locus YAL021C, strain ccr4, active compounds read low 0.989 | locus YAL026C, strain drs2, active compounds read low 1 | locus YAL030W, strain snc1, active compounds read low 0.984 | locus YBL061C, strain skt5, active compounds read low 0.975 | locus YBR009C, strain hhf1, active compounds read low 1.01 | locus YBR021W, strain FUR4, active compounds read low 0.982 | locus YBR023C, strain chs3, active compounds read low 0.986 | locus YBR171W, strain sec66, active compounds read low 0.949 | locus YBR229C, strain ROT2, active compounds read low 0.994 | locus YBR231C, strain swc5, active compounds read low 0.976 | locus YBR279W, strain paf1, active compounds read low 0.998 | locus YCL011C, strain gbp2, active compounds read low 0.974 | locus YCL016C, strain dcc1, active compounds read low 1 | locus YCL029C, strain bik1, active compounds read low 0.981 | locus YCL061C, strain MRC1, active compounds read low 0.982 | locus YCL069W, strain vba3, active compounds read low 0.99 | locus YCR088W, strain abp1, active compounds read low 0.967 | locus YDL005C, strain med2, active compounds read low 0.937 | locus YDL035C, strain GPR1, active compounds read low 0.985 | locus YDL040C, strain nat1, active compounds read low 0.973 | locus YDL074C, strain BRE1, active compounds read low 1.06 | locus YDL101C, strain DUN1, active compounds read low 0.979 | locus YDL134C, strain PPH21, active compounds read low 0.997 | locus YDL185W, strain tfp1, active compounds read low 0.958 | locus YDL192W, strain arf1, active compounds read low 0.976 | locus YDR001C, strain nth1, active compounds read low 0.949 | locus YDR069C, strain doa4, active compounds read low 0.949 | locus YDR101C, strain arx1, active compounds read low 0.988 | locus YDR137W, strain rgp1, active compounds read low 0.919 | locus YDR150W, strain NUM1, active compounds read low 0.994 | locus YDR159W, strain sac3, active compounds read low 0.952 | locus YDR162C, strain NBP2, active compounds read low 1.01 | locus YDR195W, strain ref2 0.885 | locus YDR297W, strain sur2, active compounds read low 0.983 | locus YDR318W, strain mcm21, active compounds read low 0.986 | locus YDR334W, strain swr1, active compounds read low 0.938 | locus YDR335W, strain msn5, active compounds read low 0.964 | locus YDR388W, active compounds read low 0.986 | locus YDR392W, strain spt3, active compounds read low 1.01 | locus YDR502C, strain sam2, active compounds read low 1 | locus YEL003W, strain gim4, active compounds read low 0.979 | locus YEL037C, strain rad23, active compounds read low 0.974 | locus YEL061C, strain CIN8 (second series), active compounds read low 0.968 | locus YEL061C, strain CIN8, active compounds read low 0.988 | locus YER015W, strain faa2, active compounds read low 0.957 | locus YER016W, strain bim1, active compounds read low 0.987 | locus YER110C, active compounds read low 0.981 | locus YER111C, strain swi4, active compounds read low 0.989 | locus YER155C, strain BEM2 (second series), active compounds read low 0.928 | locus YER155C, strain BEM2, active compounds read low 0.988 | locus YER167W, strain BCK2, active compounds read low 0.961 | locus YFR010W, strain ubp6, active compounds read low 0.952 | locus YGL078C, strain dbp3, active compounds read low 0.986 | locus YGL086W, strain mad1, active compounds read low 0.975 | locus YGL167C, strain pmr1, active compounds read low 0.962 | locus YGL173C, strain kem1, active compounds read low 0.999 | locus YGL227W, strain vid30, active compounds read low 0.954 | locus YGL240W, strain doc1, active compounds read low 0.944 | locus YGL248W, strain PDE1, active compounds read low 1 | locus YGL253W, strain hxk2, active compounds read low 0.969 | locus YGR078C, strain PAC10, active compounds read low 1.02 | locus YGR135W, strain pre9, active compounds read low 1.02 | locus YGR229C, strain SMI1, active compounds read low 1.02 | locus YGR252W, strain gcn5, active compounds read low 1.03 | locus YHR013C, strain ard1, active compounds read low 0.964 | locus YHR027C, strain rpn1, active compounds read low 0.977 | locus YHR030C, strain SLT2, active compounds read low 0.976 and 0.982 | locus YHR079C, strain IRE1 (second series), active compounds read low 0.987 | locus YHR079C, strain IRE1, active compounds read low 0.979 | locus YHR094C, strain hxt1, active compounds read low 0.968 | locus YHR129C, strain ARP1, active compounds read low 1 | locus YHR142W, strain chs7, active compounds read low 0.996 | locus YHR200W, strain rpn10, active compounds read low 0.965 | locus YIL066C, strain RNR3, active compounds read low 0.999 | locus YIL073C, strain SPO22, active compounds read low 0.934 | locus YIL125W, strain kgd1, active compounds read low 0.982 | locus YIR030C, strain dcg1, active compounds read low 0.978 | locus YJL092W, strain hpr5, active compounds read low 0.985 | locus YJL095W, strain BCK1 (second series), active compounds read low 0.975 | locus YJL095W, strain BCK1, active compounds read low 1.07 and 0.994 | locus YJL115W, strain asf1, active compounds read low 0.952 | locus YJL129C, strain trk1, active compounds read low 0.928 | locus YJL134W, strain LCB3, active compounds read low 0.979 | locus YJL154C, strain vps35, active compounds read low 0.965 | locus YJL164C, strain tpk1, active compounds read low 1.01 | locus YJL166W, strain qcr8, active compounds read low 0.969 | locus YJL168C, strain set2, active compounds read low 0.983 | locus YJL187C, strain SWE1 (second series), active compounds read low 1.01 | locus YJR043C, strain POL32, active compounds read low 0.978 | locus YJR066W, strain TOR1, active compounds read low 0.959
